Experimental data taken from PubChem BioAssay (EPA / NIEHS).
Where “and” joins values, the source holds several entries; their conditions need not be identical. Equal values may be shown once. Where a structure was tested more than once in an assay, its records may differ in their call. Calls of active or inactive are those of the source. Rule for the calls: active = hit-call score of the fitted dose curve at least 0.9, where 1 is the maximum; inactive = score below 0.9.

What was measured:
[1] = read-out: Macrophage colony-stimulating factor (MCSF), CSF1 (gene 1435); assay: BSK_hDFCGF_MCSF: BioMAP Diversity Plus: hDFCGF Assay for Macrophage colony-stimulating factor (MCSF) Biomarker Activity (AID 2283060); settings: primary human foreskin fibroblasts; actives raise or lower the signal
Summary of the method: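 M-CSF levels read by ELISA at 24 h post-dosing in human skin fibroblasts. Parallel cultures stained with SRB assessed cytotoxicity at the same time point; response fitted in both directions against the DMSO baseline.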

[2] = BSK_hDFCGF_SRB: Viability Assessment in the BioMAP Diversity Plus: hDFCGF Assay (AID 2283061); settings: primary human foreskin fibroblasts;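 note: cells exposed to compound for 24 h before the read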
Summary of the method: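 Viability was read as total protein: after 10% TCA fixation, wells were stained with 0.1% sulforhodamine B and read at 560 nm. Primary human foreskin fibroblasts were dosed for 24 h, with bidirectional fitting versus DMSO.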

[3] = read-out: TIMP metallopeptidase inhibitor 1 (TIMP1), TIMP1 (gene 7076); assay: BSK_hDFCGF_TIMP1: BioMAP Diversity Plus: hDFCGF Assay for TIMP metallopeptidase inhibitor 1 (TIMP1) Biomarker Activity (AID 2283062); settings: primary human foreskin fibroblasts; actives raise or lower the signal
Summary of the method: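 TIMP-1 measured by ELISA 24 h after chemical dosing of primary human skin fibroblasts, with gain or loss fitted relative to DMSO. Parallel SRB staining (560 nm) monitored overt cytotoxicity.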

[4] = read-out: Monokine induced gamma interferon (MIG), CXCL9 (gene 4283); assay: BSK_hDFCGF_MIG: BioMAP Diversity Plus: hDFCGF Assay for Monokine induced gamma interferon (MIG) Biomarker Activity (AID 2283063); settings: primary human foreskin fibroblasts; actives raise or lower the signal
Summary of the method: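 Human primary foreskin fibroblasts in the hDFCGF system, exposed to test chemical for 24 h; MIG measured by ELISA. Bidirectional curve fitting against DMSO negative control as activity baseline.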

[5] = read-out: Matrix Metallopeptidase 1 (MMP1), MMP1 (gene 4312); assay: BSK_hDFCGF_MMP1: BioMAP Diversity Plus: hDFCGF Assay for Matrix Metallopeptidase 1 (MMP1) Biomarker Activity (AID 2283064); settings: primary human foreskin fibroblasts; actives raise or lower the signal
Summary of the method: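 Primary human foreskin fibroblasts exposed to chemicals for 24 h; MMP1 measured by ELISA. Cytotoxicity tracked by SRB staining in parallel cultures; bidirectional fit relative to DMSO.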

[6] = read-out: Vascular cell adhesion molecule 1 (VCAM1), VCAM1 (gene 7412); assay: BSK_hDFCGF_VCAM1: BioMAP Diversity Plus: hDFCGF Assay for Vascular cell adhesion molecule 1 (VCAM1) Biomarker Activity (AID 2283065); settings: primary human foreskin fibroblasts; actives raise or lower the signal;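 for AC50: VCAM-1 protein level quantified by ELISA after 24 h chemical exposure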
Summary of the method: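 ELISA readout of VCAM-1 on human dermal fibroblast primary cultures, 24 h after chemical exposure. Gain or loss of signal fitted in both directions against DMSO baseline.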

[7] = read-out: Plasminogen activator inhibitor-1 (PAI1), SERPINE1 (gene 5054); assay: BSK_hDFCGF_PAI1: BioMAP Diversity Plus: hDFCGF Assay for Plasminogen activator inhibitor-1 (PAI1) Biomarker Activity (AID 2283066); settings: primary human foreskin fibroblasts; actives raise or lower the signal
Summary of the method: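 Human foreskin fibroblasts in the hDFCGF system were dosed with compound for 24 h; PAI-1 was quantified by ELISA. Bidirectional curve fitting used DMSO as negative control and baseline.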

[8] = read-out: Intercellular Adhesion Molecule 1 (ICAM1), ICAM1 (gene 3383); assay: BSK_KF3CT_ICAM1: BioMAP Diversity Plus: KF3CT Assay for Intercellular Adhesion Molecule 1 (ICAM1) Biomarker Activity (AID 2283067); settings: primary human keratinocytes with fibroblasts; actives raise or lower the signal
Summary of the method: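 Cell-surface ICAM-1 was measured by ELISA 24 h after dosing primary human skin keratinocytes co-cultured with fibroblasts. Parallel SRB staining tracked overt cytotoxicity. Gain or loss of signal was fitted relative to DMSO.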

[9] = BSK_KF3CT_SRB: Viability Assessment in the BioMAP Diversity Plus: KF3CT Assay (AID 2283069); settings: primary human keratinocytes with fibroblasts;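 note: total protein by sulforhodamine B staining as a cytotoxicity measure; read 24 h after compound addition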
Summary of the method: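 Human keratinocyte and foreskin fibroblast co-culture exposed to chemical for 24 h. Total protein measured in parallel cultures by 0.1% sulforhodamine B staining after 10% TCA fixation, read at 560 nm; bidirectional fit relative to DMSO.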

[10] = read-out: Interleukin-1 alpha (IL1a), IL1A (gene 3552); assay: BSK_KF3CT_IL1a: BioMAP Diversity Plus: KF3CT Assay for Interleukin-1 alpha (IL1a) Biomarker Activity (AID 2283070); settings: primary human keratinocytes with fibroblasts; actives raise or lower the signal
Summary of the method: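 Primary human keratinocyte plus foreskin fibroblast co-culture, dosed and measured at 24 h in 96-well plates. IL-1a level quantified by ELISA; bidirectional fit relative to DMSO.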

[11] = read-out: TIMP metallopeptidase inhibitor 2 (TIMP2), TIMP2 (gene 7077); assay: BSK_KF3CT_TIMP2: BioMAP Diversity Plus: KF3CT Assay for TIMP metallopeptidase inhibitor 2 (TIMP2) Biomarker Activity (AID 2283071); settings: primary human keratinocytes with fibroblasts; actives raise or lower the signal
Summary of the method: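 Human primary keratinocyte/foreskin fibroblast co-culture dosed with chemical and sampled at 24 h. TIMP-2 levels quantified by ELISA; bidirectional fitting against DMSO negative control as baseline.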

[12] = read-out: Transforming growth factor beta 1 (TGFb1), TGFB1 (gene 7040); assay: BSK_KF3CT_TGFb1: BioMAP Diversity Plus: KF3CT Assay for Transforming growth factor beta 1 (TGFb1) Biomarker Activity (AID 2283072); settings: primary human keratinocytes with fibroblasts; actives raise or lower the signal
Summary of the method: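 Human keratinocyte plus foreskin fibroblast primary co-culture, dosed with chemical for 24 h. TGF-b1 quantified by ELISA. Activity fitted bidirectionally against DMSO negative control as baseline.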

[13] = read-out: C-C motif chemokine 2 (Homo sapiens) (UniProt P13500); assay: BSK_KF3CT_MCP1: BioMAP Diversity Plus: KF3CT Assay for Monocyte Chemoattractant Protein 1 (MCP1/CCL2) Biomarker Activity (AID 2283073); settings: primary human keratinocytes with fibroblasts; actives raise or lower the signal
Summary of the method: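 ELISA read-out of MCP-1, 24 h post-dose, in primary human skin keratinocytes co-cultured with fibroblasts. Parallel SRB staining monitors cytotoxicity; changes fitted both directions relative to DMSO.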

[14] = read-out: Matrix Metallopeptidase 9 (MMP9), MMP9 (gene 4318); assay: BSK_KF3CT_MMP9: BioMAP Diversity Plus: KF3CT Assay for Matrix Metallopeptidase 9 (MMP9) Biomarker Activity (AID 2283074); settings: primary human keratinocytes with fibroblasts; actives raise or lower the signal;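 for AC50: MMP9 protein level quantified by ELISA in the co-culture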
Summary of the method: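 Human keratinocyte and foreskin fibroblast co-culture exposed to chemicals for 24 h; MMP9 biomarker measured by ELISA, bidirectional fitting relative to DMSO; cytotoxicity tracked by SRB total protein staining in parallel cultures.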

[15] = read-out: urokinase plasminogen activator (uPA), PLAU (gene 5328); assay: BSK_KF3CT_uPA: BioMAP Diversity Plus: KF3CT Assay for urokinase plasminogen activator (uPA) Biomarker Activity (AID 2283075); settings: primary human keratinocytes with fibroblasts; actives raise or lower the signal
Summary of the method: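 Primary human keratinocyte/foreskin fibroblast co-culture exposed to chemical; uPA measured by ELISA at 24 h. Bidirectional fit versus DMSO, with parallel SRB total-protein staining for cytotoxicity.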

CD40, CD40 (gene 958) = assay: BSK_LPS_CD40: BioMAP Diversity Plus: LPS Assay for CD40 Biomarker Activity (AID 2283076); settings: primary human HUVEC with PBMC; actives raise or lower the signal
Summary of the method: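 In the LPS system of human endothelial cells with peripheral blood mononuclear cells, CD40 levels were read by ELISA 24 h post-treatment. Signal changes in either direction were fitted against the DMSO baseline, with parallel SRB protein staining.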

[16] = read-out: E-selectin (Homo sapiens) (UniProt P16581); assay: BSK_LPS_Eselectin: BioMAP Diversity Plus: LPS Assay for Eselectin Biomarker Activity (AID 2283077); settings: primary human HUVEC with PBMC; actives raise or lower the signal
Summary of the method: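 E-selectin ELISA on LPS-stimulated endothelial cell/PBMC co-cultures, read 24 h post-treatment; gains and losses fitted against DMSO. Parallel SRB staining (0.1% SRB after 10% TCA fixation, 560 nm) flags overt cytotoxicity.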

[17] = read-out: Interleukin-8 (IL8), CXCL8 (gene 3576); assay: BSK_LPS_IL8: BioMAP Diversity Plus: LPS Assay for Interleukin-8 (IL8) Biomarker Activity (AID 2283078); settings: primary human HUVEC with PBMC; actives raise or lower the signal
Summary of the method: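 ELISA read-out of IL-8 after 24 h chemical treatment of LPS-activated endothelial/PBMC human primary co-cultures. Changes either up or down relative to DMSO; overt cytotoxicity checked by sulforhodamine B staining in parallel wells.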

[18] = BSK_LPS_SRB: Viability Assessment in the BioMAP Diversity Plus: LPS Assay (AID 2283079); settings: primary human HUVEC with PBMC;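 note: total protein by sulforhodamine B absorbance as a cytotoxicity measure; measured one day after compound addition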
Summary of the method: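 SRB viability endpoint: cells fixed with 10% TCA, stained with 0.1% SRB, read at 560 nm, 24 h post-dose. HUVEC/PBMC co-culture; signal change in either direction scored relative to DMSO.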

[19] = read-out: Interferon-gamma inducible Protein 10 (IP10), CXCL10 (gene 3627); assay: BSK_KF3CT_IP10: BioMAP Diversity Plus: KF3CT Assay for Interferon-gamma inducible Protein 10 (IP10) Biomarker Activity (AID 2283068); settings: primary human keratinocytes with fibroblasts; actives raise or lower the signal
Summary of the method: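 In a primary skin co-culture of keratinocytes and fibroblasts, IP-10 is quantified by ELISA at 24 h after dosing. SRB staining of parallel wells monitors overt toxicity. Curves are fitted both directions against DMSO.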

Measured: AC50

Chain of E-selectin (Homo sapiens) (P16581 whole entry, looked up): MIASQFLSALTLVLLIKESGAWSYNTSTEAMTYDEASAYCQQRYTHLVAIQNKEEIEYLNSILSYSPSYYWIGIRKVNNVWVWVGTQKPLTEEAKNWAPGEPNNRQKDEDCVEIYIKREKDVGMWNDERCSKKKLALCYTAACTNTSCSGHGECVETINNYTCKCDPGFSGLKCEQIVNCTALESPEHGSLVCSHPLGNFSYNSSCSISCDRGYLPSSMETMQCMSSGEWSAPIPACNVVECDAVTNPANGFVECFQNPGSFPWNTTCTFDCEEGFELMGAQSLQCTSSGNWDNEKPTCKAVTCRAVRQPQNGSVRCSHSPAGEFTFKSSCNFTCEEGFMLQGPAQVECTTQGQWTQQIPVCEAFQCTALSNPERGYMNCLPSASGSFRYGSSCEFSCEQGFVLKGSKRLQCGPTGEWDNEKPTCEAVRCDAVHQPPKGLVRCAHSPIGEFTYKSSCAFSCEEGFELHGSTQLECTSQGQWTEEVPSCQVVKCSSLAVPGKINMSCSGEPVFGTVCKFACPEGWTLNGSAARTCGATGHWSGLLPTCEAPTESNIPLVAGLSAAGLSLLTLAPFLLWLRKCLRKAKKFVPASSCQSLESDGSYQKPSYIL

CCNc1nc(Cl)nc(NC(C)(C)C#N)n1
inactive: [1] | [2] | [3] | [4] | [5] | [6] | [8] | [9] | [10] | [11] | [12] | [13] | [14] | [15] | CD40, CD40 (gene 958) | [16] | [17] | [18]
active: [7] 10.6 µM

S=C1NCCN1
inactive: [1] | [2] | [3] | [4] | [5] | [6] | [7] | [8] | [19] | [9] | [10] | [11] | [12] | [13] | [14] | [15] | CD40, CD40 (gene 958) | [16] | [17] | [18]

O=c1ccc(=O)[nH][nH]1
inactive: [1] | [2] | [3] | [4] | [5] | [6] | [7] | [8] | [19] | [9] | [10] | [11] | [12] | [13] | [14] | [15] | CD40, CD40 (gene 958) | [16] | [17] | [18]

CCOP(=S)(OCC)Oc1cc(C)nc(C(C)C)n1
inactive: [1] | [2] | [3] | [4] | [5] | [6] | [7] | [8] | [19] | [9] | [10] | [11] | [12] | [13] | [14] | [15] | CD40, CD40 (gene 958) | [16] | [17] | [18]

C=C(C)[C@H]1Cc2c(ccc3c2O[C@@H]2COc4cc(OC)c(OC)cc4[C@@H]2C3=O)O1
inactive: [1] | [2] | [3] | [4] | [5] | [7] | [8] | [10] | [11] | [12] | [13] | [15] | [17]
active: [6] 7.69 µM | [19] 31.8 µM | [9] 3.97 µM | [14] 16.7 µM | CD40, CD40 (gene 958) 6.01 µM | [16] 20 µM | [18] 10.9 µM

O=[N+]([O-])c1cc(C(F)(F)F)c(Cl)c([N+](=O)[O-])c1Nc1ncc(C(F)(F)F)cc1Cl
inactive: [3] | [12]
active: [1] 1.17 µM and 6.88 µM | [2] 810 nM and 9.49 µM | [3] 1.12 µM | [4] 1.32 µM and 8.98 µM | [5] 1.59 µM and 10.6 µM | [6] 954 nM and 7.64 µM | [7] 859 nM and 9.54 µM | [8] 1.15 µM and 9.82 µM | [9] 741 nM and 5.95 µM | [10] 867 nM and 6.33 µM | [11] 588 nM and 11.3 µM | [12] 7.7 µM | [13] 1.71 µM and 15.5 µM | [14] 991 nM and 5.6 µM | [15] 1.37 µM and 7.61 µM | CD40, CD40 (gene 958) 1.44 µM and 6.49 µM | [16] 1.55 µM and 3.22 µM | [17] 2.33 µM and 3.94 µM | [18] 2 µM and 3.96 µM
